“And” between values parts separate entries of the source, which are not always exact repeats. Equal entries are not always repeated. Inconclusive results are not listed. The source made the active and inactive calls. Unless noted, the call rests on the fitted dose curve; in most records, active means well fitted curve in the direction sought with a large enough effect; inconclusive means small, poorly fitted or top-dose-only effect, or another doubt; inactive means no such curve, though single readings can be large; an effect the other way counts as inactive or inconclusive.

Drawing on PubChem BioAssay (NCATS), this text covers Potency, outcome and max response for 10 compounds.

Test [1] concerns the target Luciferin 4-monooxygenase (Photinus pyralis) (UniProt P08659). Description: Biochemical firefly luciferase enzyme assay for NPC (AID 624030). Further: nearly all actives have a fitted effect of over 70% in size. Further: potency means the concentration at half of the fitted maximal effect. An outline of the steps:
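Purified P. pyralis luciferase at 10 nM in 50 mM Tris Acetate (final), luminescence read within 5 minutes of enzyme addition to compounds. Activity normalised to PTC124 versus DMSO; concentration-response curves classed by r2, magnitude and activity.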

Test [2] can be described thus: S16 Schwann cell PMP22 intronic element firefly luciferase assay (AID 624032). Further: nearly all actives have a fitted effect of over 30% in size. Further: potency means the concentration at half of the fitted maximal effect. The essentials: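 Rat S16 Schwann cells stably carrying firefly luciferase driven by a PMP22 intronic element, in 10% FBS, treated 24 h at 37 C. ONE-Glo luminescence normalized to PTC124 control and DMSO (0%); curves classed by r2, magnitude and activity.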
The test system of the next test is 7G8. Description: qHTS profiling for inhibitors of Plasmodium falciparum proliferation (AID 504749). Further: nearly all actives have a fitted effect of over 60% in size. Further: potency means the concentration at half of the fitted maximal effect. Conditions: P. falciparum in erythrocytes, SYBR Green DNA, 72 h; series mostly up to 28.7 µM. The essentials: (§1)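 Each compound contacts P. falciparum-infected red blood cells for 72 h at 37 C; lysis buffer (Tris, EDTA, saponin, Triton X, SYBR Green I) is added and fluorescence measured next morning; values normalized to controls.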
Background: In qHTS, concentration-response curves come from the screen itself.

The test system of the next test is C2A. Described as above. Conditions: P. falciparum in erythrocytes, SYBR Green DNA, 72 h; series mostly up to 28.7 µM. The essentials: as §1
Another test deals with CP217. Described as above. To be noted: P. falciparum in erythrocytes, SYBR Green DNA, 72 h; series mostly up to 28.7 µM. An outline of the steps:
as §1

The next test has as its system CP237. The test is described as above. To be noted: P. falciparum in erythrocytes, SYBR Green DNA, 72 h; series mostly up to 28.7 µM. The essentials: as §1
Another test has as its system CP250. Described as above. To be noted: P. falciparum in erythrocytes, SYBR Green DNA, 72 h; series mostly up to 28.7 µM. An outline of the steps: as §1
In the next test the test system is CP252. Described as above. Conditions: P. falciparum in erythrocytes, SYBR Green DNA, 72 h; series mostly up to 28.7 µM. An outline of the steps:
as §1

The next test has as its system CP256. Described as above. To be noted: P. falciparum in erythrocytes, SYBR Green DNA, 72 h; series mostly up to 28.7 µM. An outline of the steps:
as §1

A further test concerns CP260. Described as above. To be noted: P. falciparum in erythrocytes, SYBR Green DNA, 72 h; series mostly up to 28.7 µM. An outline of the steps: as §1
Another test concerns ECU. The description is as above. Conditions: P. falciparum in erythrocytes, SYBR Green DNA, 72 h; series mostly up to 28.7 µM. An outline of the steps: as §1
The next test deals with JCK. The test is described as above. Conditions: P. falciparum in erythrocytes, SYBR Green DNA, 72 h; series mostly up to 28.7 µM. An outline of the steps: as §1
The next test deals with N140. The test is described as above. Conditions: P. falciparum in erythrocytes, SYBR Green DNA, 72 h; series mostly up to 28.7 µM. An outline of the steps:
as §1

The test system of a further test is SC27B. Described as above. Conditions: P. falciparum in erythrocytes, SYBR Green DNA, 72 h; series mostly up to 28.7 µM. An outline of the steps:
as §1

The target in test [3] is Peroxisome proliferator-activated receptor gamma (Homo sapiens) (UniProt P37231). Description: qHTS assay for small molecule antagonists of peroxisome proliferator-activated receptor gamma signaling (AID 588537; active means well fitted inhibition curve with a large enough effect in the signal ratio, with a control signal flat, not every such curve was filed as active; the % refers to the signal ratio;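 further: reporter cells co-stimulated with 50 nM rosiglitazone agonist during compound treatment; % of control where 0% means no effect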). An outline of the steps: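 Fluorescence at 460 and 530 nm (405 nm excitation) reported beta-lactamase cleavage of CCF4 after 2 h room-temperature loading. HEK293 reporter cells in 1% charcoal/dextran-treated FBS had received compound and rosiglitazone for 16 h.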

Test [4] in a line: qHTS assay for small molecule agonists of retinoid X receptor alpha signaling (AID 588544; calls by dose curve). Conditions: HEK293T RXRa-UAS-bla, beta-lactamase reporter, 18 h; 530 nm emission.
Test [5] addresses Retinoic acid receptor RXR-alpha (Homo sapiens) (UniProt P19793). The test is described as above.
Test [6] can be described thus: qHTS assay for small molecule antagonists of retinoid X receptor alpha signaling (AID 588546; active means well fitted inhibition curve with a large enough effect in the signal ratio, with a control signal flat, not every such curve was filed as active; the % refers to the signal ratio;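 further: cells stimulated with 9-cis-retinoic acid as agonist; on the % scale 0 is the no-effect control and ±100 the full control effect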). To be noted: HEK293T RXRa-UAS-bla, beta-lactamase ratio, antagonist mode; measured here: W530 green channel, cytotoxicity proxy. The essentials: (§2)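 Beta-lactamase reporter inhibition, read as CCF4 fluorescence ratio (ex 405, em 460/530 nm) after 2 h at RT. HEK293T UAS-bla cells, 2500/well, were stimulated with 9-cis-RA at 500 or 100 nM final alongside test compound for 18 h at 37 C.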

Test [7] has as its target Retinoic acid receptor RXR-alpha (Homo sapiens) (UniProt P19793). The description is as above. To be noted: HEK293T RXRa-UAS-bla, beta-lactamase ratio, antagonist mode. An outline of the steps:
as §2

Test [8] in a line: qHTS assay for cell viability of HEK293 cells (AID 743288). Further: on the % scale 0 is the no-effect control and ±100 the full control effect; nearly all actives have a fitted effect of over 50% in size. Conditions: ATP luminescence (CellTiter-Glo), 18 h; max response: stronger effect = lower value. The essentials:
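Steps: plate 2,000 parental HEK293 cells per well; incubate ≥5 h, 37 C; add compounds in DMSO; incubate 18 h, 37 C; add CellTiter-Glo; wait 30 min at room temperature; read luminescence.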

Chain of Retinoic acid receptor RXR-alpha (Homo sapiens) (P19793 whole entry, looked up): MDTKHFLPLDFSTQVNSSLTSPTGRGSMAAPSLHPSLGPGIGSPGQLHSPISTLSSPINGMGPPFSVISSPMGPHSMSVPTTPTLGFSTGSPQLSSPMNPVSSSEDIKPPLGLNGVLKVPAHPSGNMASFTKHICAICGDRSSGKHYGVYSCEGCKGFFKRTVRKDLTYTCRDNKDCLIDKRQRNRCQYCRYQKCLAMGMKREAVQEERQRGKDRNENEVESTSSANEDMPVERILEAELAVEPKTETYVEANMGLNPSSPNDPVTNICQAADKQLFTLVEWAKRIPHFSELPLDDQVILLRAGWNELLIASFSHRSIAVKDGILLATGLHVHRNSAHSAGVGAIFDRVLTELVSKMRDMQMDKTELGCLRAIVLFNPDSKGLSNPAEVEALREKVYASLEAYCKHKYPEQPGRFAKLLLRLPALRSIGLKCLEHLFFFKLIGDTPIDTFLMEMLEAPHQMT
Chain of Peroxisome proliferator-activated receptor gamma (Homo sapiens) (P37231 whole entry, looked up): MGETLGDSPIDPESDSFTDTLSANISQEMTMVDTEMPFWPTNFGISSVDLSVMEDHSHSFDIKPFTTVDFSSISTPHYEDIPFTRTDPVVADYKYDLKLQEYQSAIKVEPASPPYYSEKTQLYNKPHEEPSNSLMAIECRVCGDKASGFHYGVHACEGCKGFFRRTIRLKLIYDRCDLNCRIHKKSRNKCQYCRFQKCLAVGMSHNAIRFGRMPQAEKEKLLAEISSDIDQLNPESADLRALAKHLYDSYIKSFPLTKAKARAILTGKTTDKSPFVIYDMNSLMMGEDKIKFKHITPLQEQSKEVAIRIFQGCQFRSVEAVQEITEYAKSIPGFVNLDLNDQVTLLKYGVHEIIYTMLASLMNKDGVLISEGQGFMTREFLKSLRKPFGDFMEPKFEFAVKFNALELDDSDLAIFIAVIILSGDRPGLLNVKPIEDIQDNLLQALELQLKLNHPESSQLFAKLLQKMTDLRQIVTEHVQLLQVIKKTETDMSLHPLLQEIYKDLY
Chain of Luciferin 4-monooxygenase (Photinus pyralis) (P08659 whole entry, looked up): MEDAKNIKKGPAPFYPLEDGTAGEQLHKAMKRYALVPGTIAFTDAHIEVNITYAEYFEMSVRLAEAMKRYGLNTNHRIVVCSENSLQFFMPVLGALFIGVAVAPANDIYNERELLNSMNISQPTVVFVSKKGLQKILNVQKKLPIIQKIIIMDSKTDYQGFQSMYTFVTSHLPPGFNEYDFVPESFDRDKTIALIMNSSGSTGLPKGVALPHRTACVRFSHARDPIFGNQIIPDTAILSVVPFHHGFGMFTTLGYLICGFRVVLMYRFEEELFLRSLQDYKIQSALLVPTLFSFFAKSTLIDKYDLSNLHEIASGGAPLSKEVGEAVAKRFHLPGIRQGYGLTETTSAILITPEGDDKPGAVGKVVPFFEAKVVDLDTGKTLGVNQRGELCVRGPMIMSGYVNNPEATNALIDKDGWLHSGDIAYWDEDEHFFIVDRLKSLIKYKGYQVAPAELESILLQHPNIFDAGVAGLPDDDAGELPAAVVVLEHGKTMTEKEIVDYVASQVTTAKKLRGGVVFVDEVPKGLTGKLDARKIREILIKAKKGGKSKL

With `CCC(C)n1ncn(-c2ccc(N3CCN(c4ccc(OCC5COC(Cn6cncn6)(c6ccc(Cl)cc6Cl)O5)cc4)CC3)cc2)c1=O` (stereo not given), the Potency entry (in test [1]; in the test on C2A; in the test with CP217; with CP250; with CP252; in the test with CP256) was “inactive” throughout. Moreover, the Potency result in the test on ECU, in the test with JCK, with N140 and with SC27B was “inactive” throughout. Moreover, the Potency is 3.22 µM (active) in test [2], 3.55 µM (active) in the test with 7G8, 5.01 µM (active) in the test on CP237 and 6.31 µM (active) with CP260.

On to `O=C(Nc1ccccc1)c1ccccc1O`, for which the compound was classed as inactive in [3].

Regarding `CC12CCC(CC1=O)C2(C)C` (stereo not given), the max response in [4] was 0.96% and -15.4%; in [6] it was -5.66% and -6.43%; in test [7], 4.29% (inactive) and -7.42% (inactive); in test [8] it was -2.81% (inactive) and -7.37% (inactive). Further, in [5], the compound was called inactive.

On to `CC(C)CN(C[C@@H](O)[C@H](Cc1ccccc1)NC(=O)O[C@H]1CCOC1)S(=O)(=O)c1ccc(N)cc1`, for which the Potency entry (in test [1]; in test [2]; in the test on C2A; in the test on CP217; with CP237; in the test on CP250) was “inactive” throughout. The Potency result in the test on CP252, in the test with CP256, in the test with CP260, in the test with ECU, in the test with JCK and with N140 was “inactive” throughout. Also, in the test with SC27B, the Potency entry is “inactive”. Moreover, the Potency in the test with 7G8 is 10 µM (active).

As for `CC(C)CN(C[C@@H](OP(=O)(O)O)[C@H](Cc1ccccc1)NC(=O)O[C@@H]1CCOC1)S(=O)(=O)c1ccc(N)cc1`, the Potency entry (in test [1]; in test [2]; in the test on 7G8; in the test with C2A; in the test on CP217; with CP237) was “inactive” throughout. The Potency entry in the test with CP250, with CP252, with CP256, in the test with CP260, in the test with ECU and with JCK was “inactive” in each case. For the same compound, the Potency entry in the test on N140 and in the test on SC27B was “inactive” each time.

`CCCCCCCCOC(=O)c1cc(O)c(O)c(O)c1`: in test [3], the call was inactive. In addition, the max response in test [6] is -11.7%; in [7], -18.9% (inactive).

For `O=C(/C=C/c1ccc(O)c(O)c1)O[C@@H](C(=O)O)[C@@H](OC(=O)/C=C/c1ccc(O)c(O)c1)C(=O)O`, the max response in [4] was -0.499%; in test [6], -0.233%; in test [7], 13% (inactive); in [8], -0.791% (inactive). Further, the call in test [5] was inactive.

`O=C(O)CCCCCCCCC(=O)O`: the outcome in test [3] and in test [5] was inactive. Also, the max response in [4] was 9.91%; in [8], -12.5% (inactive).

As to `C[Si](C)(C)O[Si](C)(C)O[Si](C)(C)C`, the call in test [3] and in [5] was inactive. For the same compound, the max response in [4] is -9.58%; in test [6], -9.81%; in test [7], -6.04% (inactive); in test [8], -3.28% (inactive).

Regarding `O=C(O)c1cc(O)c2c(c1)[C@H]([C@H]1c3cc(C(=O)O)cc(O)c3C(=O)c3c(O[C@@H]4OC(CO)C(O)C(O)C4O)cccc31)c1cccc(O[C@@H]3OC(CO)C(O)C(O)C3O)c1C2=O` (stereo not given in full), the Potency in test [1] was 16.1 µM (active). Also, the Potency result (in test [2]; with 7G8; in the test with C2A; with CP217; in the test on CP237; with CP250) was “inactive” throughout. Besides, the Potency entry in the test with CP252, in the test on CP256, in the test on CP260, with ECU, in the test with JCK and with N140 was “inactive” throughout. Also, the Potency entry in the test with SC27B was “inactive”.
